Measurements as given in the supplement of paper PMC8728848.
Many of the other results were omitted from the sample, so the strongest signals are more common in it than they were.

Experiments:
Assay in all cases: glycan array binding signal (z-score within array); higher = stronger binding
GlcNAc(b1-3)Gal = settings: glycan notation: IUPAC condensed, linker removed
Method in brief: (§1)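 The binding signal is a Z-score computed within each array and averaged over linkers. Arrays of the same protein sequence at different concentrations or buffers were also averaged together. Data originate from 3228 arrays in the Consortium for Functional Glycomics database, kept only where the protein sequence was available.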

GlcNAc3Prop(b1-4)GlcNAc = settings: glycan notation: IUPAC condensed, linker removed
Method in brief: as §1

[1] = tested on: GlcNAc(b1-4)GlcNAc(b1-4)GlcNAc(b1-4)GlcNAc(b1-4)GlcNAc(b1-4)GlcNAc; settings: glycan notation: IUPAC condensed, linker removed
Method in brief: as §1

[2] = tested on: GlcNAc(b1-4)GlcNAc(b1-4)GlcNAc(b1-4)GlcNAc(b1-4)GlcNAc; settings: glycan notation: IUPAC condensed, linker removed
Method in brief: as §1

GlcNAc(b1-3)Gal(b1-4)Glc = settings: glycan notation: IUPAC condensed, linker removed
Method in brief: as §1

GlcNAc(b1-6)GalNAc = settings: glycan notation: IUPAC condensed, linker removed
Method in brief: as §1

[3] = tested on: GlcNAc(b1-3)Gal(b1-4)GlcNAc(b1-3)Gal(b1-4)GlcNAc(b1-2)Man(a1-3)[GlcNAc(b1-3)Gal(b1-4)GlcNAc(b1-3)Gal(b1-4)GlcNAc(b1-2)Man(a1-6)]Man(b1-4)GlcNAc(b1-4)[Fuc(a1-6)]GlcNAc; settings: glycan notation: IUPAC condensed, linker removed
Method in brief: as §1

[4] = tested on: GlcNAc(b1-3)Gal(b1-4)GlcNAc(b1-3)Gal(b1-4)GlcNAc(b1-2)[GlcNAc(b1-3)Gal(b1-4)GlcNAc(b1-3)Gal(b1-4)GlcNAc(b1-6)]Man(a1-6)[GlcNAc(b1-3)Gal(b1-4)GlcNAc(b1-3)Gal(b1-4)GlcNAc(b1-2)Man(a1-3)]Man(b1-4)GlcNAc(b1-4)[Fuc(a1-6)]GlcNAc; settings: glycan notation: IUPAC condensed, linker removed
Method in brief: as §1

[5] = tested on: GlcNAc(b1-3)Gal(b1-4)GlcNAc(b1-3)Gal(b1-4)GlcNAc(b1-3)Gal(b1-4)GlcNAc(b1-2)Man(a1-3)[GlcNAc(b1-3)Gal(b1-4)GlcNAc(b1-3)Gal(b1-4)GlcNAc(b1-3)Gal(b1-4)GlcNAc(b1-2)Man(a1-6)]Man(b1-4)GlcNAc(b1-4)GlcNAc; settings: glycan notation: IUPAC condensed, linker removed
Method in brief: as §1

[6] = tested on: GlcNAc(b1-3)Gal(b1-4)GlcNAc(b1-3)Gal(b1-4)GlcNAc(b1-3)Gal(b1-4)GlcNAc(b1-2)[GlcNAc(b1-3)Gal(b1-4)GlcNAc(b1-3)Gal(b1-4)GlcNAc(b1-3)Gal(b1-4)GlcNAc(b1-6)]Man(a1-6)[GlcNAc(b1-3)Gal(b1-4)GlcNAc(b1-3)Gal(b1-4)GlcNAc(b1-3)Gal(b1-4)GlcNAc(b1-2)Man(a1-3)]Man(b1-4)GlcNAc(b1-4)[Fuc(a1-6)]GlcNAc; settings: glycan notation: IUPAC condensed, linker removed
Method in brief: as §1

Kdn(a2-3)Gal(b1-3)GlcNAc = settings: glycan notation: IUPAC condensed, linker removed
Method in brief: as §1

[7] = tested on: GlcNAc(b1-6)Gal(b1-4)GlcNAc; settings: glycan notation: IUPAC condensed, linker removed
Method in brief: as §1

[8] = tested on: GlcNAc6S(b1-3)Gal(b1-4)GlcNAc; settings: glycan notation: IUPAC condensed, linker removed
Method in brief: as §1

[9] = tested on: GlcNAc(b1-3)Gal(b1-4)GlcNAc(b1-3)Gal(b1-4)GlcNAc(b1-3)Gal(b1-4)GlcNAc(b1-2)Man(a1-3)[GlcNAc(b1-3)Gal(b1-4)GlcNAc(b1-3)Gal(b1-4)GlcNAc(b1-3)Gal(b1-4)GlcNAc(b1-2)Man(a1-6)]Man(b1-4)GlcNAc(b1-4)[Fuc(a1-6)]GlcNAc; settings: glycan notation: IUPAC condensed, linker removed
Method in brief: as §1

[10] = tested on: GlcNAc(b1-3)Gal(b1-4)GlcNAc(b1-3)Gal(b1-4)GlcNAc(b1-3)Gal(b1-4)GlcNAc(b1-3)Gal(b1-4)GlcNAc(b1-2)Man(a1-3)[GlcNAc(b1-3)Gal(b1-4)GlcNAc(b1-3)Gal(b1-4)GlcNAc(b1-3)Gal(b1-4)GlcNAc(b1-3)Gal(b1-4)GlcNAc(b1-2)Man(a1-6)]Man(b1-4)GlcNAc(b1-4)GlcNAc; settings: glycan notation: IUPAC condensed, linker removed; mutation: R125K
Method in brief: as §1

[11] = tested on: GlcNAc(b1-4)[GlcNAc(b1-6)]GalNAc; settings: glycan notation: IUPAC condensed, linker removed
Method in brief: as §1

[12] = tested on: GlcNAc(b1-3)[GlcNAc(b1-6)]Gal(b1-4)GlcNAc; settings: glycan notation: IUPAC condensed, linker removed
Method in brief: as §1

[13] = tested on: GlcNAc(b1-3)Gal(b1-4)GlcNAc; settings: glycan notation: IUPAC condensed, linker removed
Method in brief: as §1

[14] = tested on: GlcNAc(b1-3)Gal(b1-4)GlcNAc(b1-3)Gal(b1-4)GlcNAc; settings: glycan notation: IUPAC condensed, linker removed
Method in brief: as §1

[15] = tested on: GlcNAc(b1-3)[GlcNAc(b1-4)][GlcNAc(b1-6)]GlcNAc; settings: glycan notation: IUPAC condensed, linker removed
Method in brief: as §1

Chain of PILRb (Mus musculus), Q2YSF2 (Q2YSF2 entry or part of it): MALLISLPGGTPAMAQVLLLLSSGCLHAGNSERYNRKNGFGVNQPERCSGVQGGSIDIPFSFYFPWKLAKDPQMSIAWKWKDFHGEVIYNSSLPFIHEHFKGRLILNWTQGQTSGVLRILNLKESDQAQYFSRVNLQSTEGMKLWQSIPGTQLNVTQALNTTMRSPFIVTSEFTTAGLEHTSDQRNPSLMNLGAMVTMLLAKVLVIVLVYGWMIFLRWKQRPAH
Chain of Avaren (Actinomycete K97) (chain, as listed by the source): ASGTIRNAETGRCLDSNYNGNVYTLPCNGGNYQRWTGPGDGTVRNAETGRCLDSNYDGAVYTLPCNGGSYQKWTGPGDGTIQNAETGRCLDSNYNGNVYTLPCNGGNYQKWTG
Chain of Neurocan (Homo sapiens), O14594 (O14594 other isoform, or with tags, fused parts or gaps): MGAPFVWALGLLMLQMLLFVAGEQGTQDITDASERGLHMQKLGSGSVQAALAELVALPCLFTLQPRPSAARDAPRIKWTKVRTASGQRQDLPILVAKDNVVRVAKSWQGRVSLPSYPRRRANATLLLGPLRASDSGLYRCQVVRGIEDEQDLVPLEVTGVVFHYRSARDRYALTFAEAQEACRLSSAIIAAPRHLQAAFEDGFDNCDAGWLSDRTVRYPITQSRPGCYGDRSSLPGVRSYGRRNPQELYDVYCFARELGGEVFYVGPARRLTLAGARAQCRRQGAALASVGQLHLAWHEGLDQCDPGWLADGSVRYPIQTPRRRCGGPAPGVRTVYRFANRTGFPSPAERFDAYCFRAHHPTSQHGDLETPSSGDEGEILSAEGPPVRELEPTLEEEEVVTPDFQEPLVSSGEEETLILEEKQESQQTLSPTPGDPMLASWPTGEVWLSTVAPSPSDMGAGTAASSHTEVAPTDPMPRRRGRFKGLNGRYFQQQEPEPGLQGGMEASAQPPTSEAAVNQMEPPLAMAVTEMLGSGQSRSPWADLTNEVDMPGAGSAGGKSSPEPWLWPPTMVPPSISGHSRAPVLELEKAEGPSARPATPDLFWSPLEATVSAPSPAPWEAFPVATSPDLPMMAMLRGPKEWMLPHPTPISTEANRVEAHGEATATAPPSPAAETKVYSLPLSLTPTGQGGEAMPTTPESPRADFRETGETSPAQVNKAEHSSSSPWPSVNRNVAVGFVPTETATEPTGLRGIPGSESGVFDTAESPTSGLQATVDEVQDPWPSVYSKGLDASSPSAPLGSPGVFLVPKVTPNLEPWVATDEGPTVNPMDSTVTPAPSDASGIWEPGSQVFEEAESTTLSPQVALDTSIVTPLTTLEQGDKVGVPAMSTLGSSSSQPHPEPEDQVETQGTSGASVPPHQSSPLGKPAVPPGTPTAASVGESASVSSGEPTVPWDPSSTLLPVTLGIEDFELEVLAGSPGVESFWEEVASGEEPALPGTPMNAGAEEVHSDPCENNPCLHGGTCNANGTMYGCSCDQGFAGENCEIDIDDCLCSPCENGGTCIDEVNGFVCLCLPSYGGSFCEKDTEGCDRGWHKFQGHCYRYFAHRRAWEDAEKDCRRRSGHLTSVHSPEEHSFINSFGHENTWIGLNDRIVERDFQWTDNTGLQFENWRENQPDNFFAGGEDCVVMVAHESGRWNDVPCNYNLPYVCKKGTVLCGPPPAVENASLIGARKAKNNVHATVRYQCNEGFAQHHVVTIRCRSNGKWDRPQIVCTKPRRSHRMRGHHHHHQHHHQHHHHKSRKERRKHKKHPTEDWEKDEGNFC
Chain of wLAT-1A (Homo sapiens), Q01650 (Q01650 whole entry): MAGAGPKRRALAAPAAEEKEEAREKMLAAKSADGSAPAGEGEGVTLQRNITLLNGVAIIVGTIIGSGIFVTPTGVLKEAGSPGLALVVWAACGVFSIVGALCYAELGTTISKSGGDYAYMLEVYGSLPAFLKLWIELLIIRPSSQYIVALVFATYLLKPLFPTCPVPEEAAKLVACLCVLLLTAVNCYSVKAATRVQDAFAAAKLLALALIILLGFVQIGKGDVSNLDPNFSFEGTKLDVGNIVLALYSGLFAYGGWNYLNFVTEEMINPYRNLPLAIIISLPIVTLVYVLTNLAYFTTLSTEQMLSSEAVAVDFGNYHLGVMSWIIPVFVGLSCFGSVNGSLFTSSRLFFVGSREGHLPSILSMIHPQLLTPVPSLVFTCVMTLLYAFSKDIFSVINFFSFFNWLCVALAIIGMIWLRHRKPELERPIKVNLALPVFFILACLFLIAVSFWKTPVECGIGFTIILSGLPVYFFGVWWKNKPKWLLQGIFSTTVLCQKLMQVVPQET
Chain of PILRa (Mus musculus), Q2YSF3 (Q2YSF3 entry or part of it): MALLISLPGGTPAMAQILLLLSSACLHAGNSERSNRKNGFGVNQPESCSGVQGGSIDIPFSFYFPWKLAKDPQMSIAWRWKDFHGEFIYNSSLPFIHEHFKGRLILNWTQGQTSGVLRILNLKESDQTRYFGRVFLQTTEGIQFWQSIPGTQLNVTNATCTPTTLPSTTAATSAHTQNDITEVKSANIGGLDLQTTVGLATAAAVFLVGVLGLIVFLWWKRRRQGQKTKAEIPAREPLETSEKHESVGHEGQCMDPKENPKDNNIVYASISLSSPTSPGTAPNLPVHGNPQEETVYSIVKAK
Chain of CHT (Homo sapiens) (chain, as listed by the source): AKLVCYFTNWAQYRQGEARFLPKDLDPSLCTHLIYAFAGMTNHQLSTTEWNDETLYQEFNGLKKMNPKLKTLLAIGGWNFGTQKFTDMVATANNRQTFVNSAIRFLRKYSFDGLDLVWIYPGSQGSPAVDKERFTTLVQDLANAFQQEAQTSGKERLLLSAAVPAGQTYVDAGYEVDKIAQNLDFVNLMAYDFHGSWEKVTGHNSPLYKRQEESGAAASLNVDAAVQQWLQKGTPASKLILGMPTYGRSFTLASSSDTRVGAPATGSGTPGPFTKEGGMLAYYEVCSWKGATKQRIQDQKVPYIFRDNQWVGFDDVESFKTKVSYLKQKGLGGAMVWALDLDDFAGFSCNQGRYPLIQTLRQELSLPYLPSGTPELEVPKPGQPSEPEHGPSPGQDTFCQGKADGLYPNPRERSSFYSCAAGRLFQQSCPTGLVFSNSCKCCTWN
Chain of CHI3L1 (Homo sapiens), P36222 (P36222 whole entry): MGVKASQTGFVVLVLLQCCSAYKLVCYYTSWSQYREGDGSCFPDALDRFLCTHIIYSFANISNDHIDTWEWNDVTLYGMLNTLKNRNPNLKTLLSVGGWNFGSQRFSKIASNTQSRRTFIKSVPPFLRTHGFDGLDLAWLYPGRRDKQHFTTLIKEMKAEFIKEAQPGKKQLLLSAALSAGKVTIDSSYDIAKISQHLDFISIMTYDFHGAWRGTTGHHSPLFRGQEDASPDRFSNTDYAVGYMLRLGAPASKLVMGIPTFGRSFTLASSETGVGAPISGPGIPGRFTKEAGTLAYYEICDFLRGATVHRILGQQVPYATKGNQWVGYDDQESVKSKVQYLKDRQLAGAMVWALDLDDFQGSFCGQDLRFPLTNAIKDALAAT
Chain of SRLC (Mus musculus), Q8VIF6 (Q8VIF6 other isoform, or with tags, fused parts or gaps): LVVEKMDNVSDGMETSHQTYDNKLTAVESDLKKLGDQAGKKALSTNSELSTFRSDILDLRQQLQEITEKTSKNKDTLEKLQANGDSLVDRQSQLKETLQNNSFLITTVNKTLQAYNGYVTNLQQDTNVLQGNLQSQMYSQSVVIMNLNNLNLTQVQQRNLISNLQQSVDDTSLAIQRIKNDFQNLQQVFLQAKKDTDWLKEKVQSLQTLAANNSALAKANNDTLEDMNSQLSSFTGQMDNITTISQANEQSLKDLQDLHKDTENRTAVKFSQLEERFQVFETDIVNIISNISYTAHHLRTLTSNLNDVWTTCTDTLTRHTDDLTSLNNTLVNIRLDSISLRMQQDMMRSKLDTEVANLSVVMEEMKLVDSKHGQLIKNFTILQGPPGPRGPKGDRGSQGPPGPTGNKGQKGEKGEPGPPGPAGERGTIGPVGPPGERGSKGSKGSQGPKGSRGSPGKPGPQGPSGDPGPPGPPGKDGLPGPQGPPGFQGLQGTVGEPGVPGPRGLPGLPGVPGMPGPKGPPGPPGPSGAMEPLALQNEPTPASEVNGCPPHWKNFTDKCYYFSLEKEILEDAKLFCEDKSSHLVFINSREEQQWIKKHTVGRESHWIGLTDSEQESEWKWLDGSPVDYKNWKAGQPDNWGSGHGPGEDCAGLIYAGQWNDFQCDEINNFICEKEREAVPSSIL
Chain of Regenerating Gene IV (Homo sapiens), Q9BYZ8 (Q9BYZ8 whole entry, looked up): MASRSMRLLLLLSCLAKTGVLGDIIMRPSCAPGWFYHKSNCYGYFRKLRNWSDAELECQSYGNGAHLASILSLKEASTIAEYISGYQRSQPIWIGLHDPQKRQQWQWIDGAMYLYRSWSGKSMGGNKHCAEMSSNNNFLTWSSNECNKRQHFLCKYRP
Chain of C3b (Homo sapiens), P01024 (P01024 23-667): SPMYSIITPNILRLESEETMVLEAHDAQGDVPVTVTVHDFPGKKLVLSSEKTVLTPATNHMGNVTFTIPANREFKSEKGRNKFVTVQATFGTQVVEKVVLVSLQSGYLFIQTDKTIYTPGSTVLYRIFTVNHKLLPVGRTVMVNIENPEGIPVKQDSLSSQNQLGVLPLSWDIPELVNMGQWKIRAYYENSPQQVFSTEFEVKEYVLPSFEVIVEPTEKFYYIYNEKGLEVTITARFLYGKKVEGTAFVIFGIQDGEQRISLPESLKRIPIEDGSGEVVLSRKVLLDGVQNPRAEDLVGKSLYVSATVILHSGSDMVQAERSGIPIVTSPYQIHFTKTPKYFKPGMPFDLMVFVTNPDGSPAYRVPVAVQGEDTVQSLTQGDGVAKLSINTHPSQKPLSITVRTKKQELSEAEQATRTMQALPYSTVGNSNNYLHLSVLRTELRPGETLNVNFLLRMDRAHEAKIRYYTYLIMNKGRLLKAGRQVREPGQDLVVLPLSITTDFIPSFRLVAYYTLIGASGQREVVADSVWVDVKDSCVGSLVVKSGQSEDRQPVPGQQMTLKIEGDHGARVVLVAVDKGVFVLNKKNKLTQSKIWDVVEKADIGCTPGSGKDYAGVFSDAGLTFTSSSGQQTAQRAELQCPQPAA
Chain of Aggrecan (Rattus norvegicus), NP_071526 (chain, as listed by the source): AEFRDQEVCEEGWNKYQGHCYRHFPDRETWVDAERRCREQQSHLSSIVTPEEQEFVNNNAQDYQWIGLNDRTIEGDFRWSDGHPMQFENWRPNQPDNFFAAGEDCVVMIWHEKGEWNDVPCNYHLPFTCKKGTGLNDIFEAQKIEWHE

Regenerating Gene IV (Homo sapiens), Q9BYZ8
glycan array binding signal (z-score) (GlcNAc(b1-3)Gal): -0.345
glycan array binding signal (z-score) (GlcNAc3Prop(b1-4)GlcNAc): -0.463

CHI3L1 (Homo sapiens), P36222
glycan array binding signal (z-score) [1]: 15.6
glycan array binding signal (z-score) [2]: 14.5
glycan array binding signal (z-score) (GlcNAc3Prop(b1-4)GlcNAc): -0.044

wLAT-1A (Homo sapiens), Q01650
glycan array binding signal (z-score) (GlcNAc(b1-3)Gal(b1-4)Glc): -0.411
glycan array binding signal (z-score) (GlcNAc(b1-6)GalNAc): 0.369
glycan array binding signal (z-score) (GlcNAc3Prop(b1-4)GlcNAc): 0.213

MpAFP RI GFP (Marinomonas primoryensis)
glycan array binding signal (z-score) [3]: 2.86
glycan array binding signal (z-score) [4]: 1.29
glycan array binding signal (z-score) [5]: 4.26
glycan array binding signal (z-score) [6]: 1.39
glycan array binding signal (z-score) [1]: -0.527

HARE (Homo sapiens), Q8WWQ8
glycan array binding signal (z-score) (Kdn(a2-3)Gal(b1-3)GlcNAc): -0.646

PILRa (Mus musculus), Q2YSF3
glycan array binding signal (z-score) [7]: -0.314
glycan array binding signal (z-score) (GlcNAc3Prop(b1-4)GlcNAc): -0.331
glycan array binding signal (z-score) [8]: 0.098

Siglec-8 (Homo sapiens), Q9NYZ4
glycan array binding signal (z-score) [4]: 0.434
glycan array binding signal (z-score) [9]: 0.693
glycan array binding signal (z-score) [10]: -0.017
glycan array binding signal (z-score) [2]: -0.111
glycan array binding signal (z-score) ([11]; mutation: R125K): -0.467

Aggrecan (Rattus norvegicus), NP_071526
glycan array binding signal (z-score) [11]: 0.018

Avaren (Actinomycete K97)
glycan array binding signal (z-score) [4]: -0.046
glycan array binding signal (z-score) [12]: -0.108
glycan array binding signal (z-score) (GlcNAc(b1-6)GalNAc): -0.119

PILRb (Mus musculus), Q2YSF2
glycan array binding signal (z-score) [13]: -0.214
glycan array binding signal (z-score) [2]: -0.432
glycan array binding signal (z-score) (GlcNAc(b1-6)GalNAc): -0.025

CHT (Homo sapiens)
glycan array binding signal (z-score) ([1]; mutation: D138V, E140I): 11.9
glycan array binding signal (z-score) ([2]; mutation: D138V, E140I): 8.66
glycan array binding signal (z-score) (Kdn(a2-3)Gal(b1-3)GlcNAc; mutation: D138V, E140I): -0.105

SRLC (Mus musculus), Q8VIF6
glycan array binding signal (z-score) [14]: -0.205
glycan array binding signal (z-score) (Kdn(a2-3)Gal(b1-3)GlcNAc): -0.229

C3b (Homo sapiens), P01024
glycan array binding signal (z-score) [15]: 7.72
glycan array binding signal (z-score) [11]: 2.75

Neurocan (Homo sapiens), O14594
glycan array binding signal (z-score) [13]: -1.33
glycan array binding signal (z-score) (GlcNAc(b1-3)Gal): -0.097
glycan array binding signal (z-score) [2]: -0.99

6RG (Lolium perenne)
glycan array binding signal (z-score) [14]: -0.272
